Hit rate of the full screen: of about 190,000 compounds, about 520 (0.27%) were called active. Roughly 2% stayed inconclusive and do not appear here. Many of the other results were omitted from the sample, so actives are more common in it than they were. A number with no mark means an inactive call.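 The calls were made as follows: active = GTP binding activity at least 20 points away from the 100% control level, either lower or higher; inconclusive = compound flagged as likely green fluorescent, judged across all proteins; inactive = the rest.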

For this assay, the target named is Ras-related C3 botulinum toxin substrate 1 (Homo sapiens) (UniProt P63000). Briefly: compounds altering fluorescent GTP loading on wildtype Rac1 – biochemical, GST-Rac1 beads, flow cytometry, multiplex, primary screen (AID 757). Conditions: at 10 µM, actives lie on both sides, 0 = cold GTP competed, 100 = untreated. For orientation: A flow cytometer gives signals particle by particle.
Regarding `CCCSc1nc2[nH]ncc2c(=O)[nH]1`, the GTP binding activity (% of control) is 100%.

On to `CC1CN(CCCOc2ccccc2-c2ccccc2)CC(C)O1` (centres undefined), for which the GTP binding activity (% of control) is 94%. Next, `COc1cccc(OCCCN2CCCCCC2)c1`: 95%; `CCOC(=O)N1CCN(Cc2nc(Cc3cccc(C(F)(F)F)c3)no2)CC1`: 99%. `O=S(=O)(c1cccc(C(F)(F)F)c1)N1CCN(c2cnccn2)CC1`: the GTP binding activity (% of control) is 99%. To `Cc1ccc(Nc2c(F)c(F)c(F)c(F)c2C(=O)O)c(C)c1` belongs 154% [activator] (active); to `COc1ccccc1-c1noc(CSc2nc(C)cc(=O)[nH]2)n1`, 93%; to `CN(C)CCN=c1cc(-c2ccccc2)oc2ccc(Cl)cc12`, 102%.

Consider `O=C(NCc1ccco1)c1nn2cccnc2c1Cl`, for which the GTP binding activity (% of control) was 99%.

For `O=c1/c(=C/c2ccc(CNS(=O)(=O)c3ccccc3)o2)sc2n1CCN=2`, the GTP binding activity (% of control) is 64% (active). As to `CCOc1ccccc1N=C1NC(=O)CS1`, the GTP binding activity (% of control) was 96%. To `COc1cc(C=O)c(Br)cc1OCC(=O)NCc1ccccc1` belongs 97%; to `CCOc1ccc(-n2cnnn2)cc1S(=O)(=O)N1CCC(C)CC1C` (centres undefined), 97%; to `COc1ncnc2sc3c(c12)CCCC3`, 104%.

For `COc1cccc(-n2c(=S)sc3c(=O)n(-c4ccccc4OC)c(SCC4OCCO4)nc32)c1`, the GTP binding activity (% of control) is 100%. To `C/C(=N\OCC(=O)Nc1ccc(Br)cc1)c1cccs1` belongs 93%. On to `COc1ccc(NC(=O)c2c(SC)nsc2SC)cc1`, for which the GTP binding activity (% of control) was 110%.

As for `O=S(=O)(Nc1ccccn1)c1cccc(S(=O)(=O)c2ccc(Cl)cc2)c1`, the GTP binding activity (% of control) was 97%. Regarding `Cc1cc(OCCCN2CCN(Cc3ccccc3)CC2)ccc1[N+](=O)[O-]`, the GTP binding activity (% of control) was 85%. In the case of `Cc1c(NC(=S)NC(=O)CCc2ccccc2)c(=O)n(-c2ccccc2)n1C`, the GTP binding activity (% of control) was 101%. To `O=C(NCCCN1CCOCC1)c1ccc([N+](=O)[O-])cc1[N+](=O)[O-]` belongs 102%. Turning to `COc1ccc(/C=N/Nc2ncnc3sc4c(c23)CCCC4)cc1O`, the GTP binding activity (% of control) is 77% (active). To `CSc1nsc(SC)c1NC(=O)OC1CCCCC1` belongs 30% (active). Next, `COc1cc2c(cc1OC)CC1(CCCCC1)N=C2`: 102%; `COc1cc(CNC2CCCC2)c(Br)cc1OCc1ccccc1`: 96%; `CC1CC1C(=O)OCC(=O)c1c(N)n(C)c(=O)n(C)c1=O` (centres undefined): 92%. Take `O=C(c1ccc(N2CCOCC2)c([N+](=O)[O-])c1)N1CCN(S(=O)(=O)c2cccs2)CC1`: the GTP binding activity (% of control) is 96%. With `CCn1ccnc1CN(C)Cc1nc(-c2ccc3c(c2)OCO3)no1`, the GTP binding activity (% of control) was 99%. To `CN(c1ccc(OCC(=O)OCC(=O)Nc2cccc([N+](=O)[O-])c2)cc1)S(=O)(=O)c1ccc(F)cc1` belongs 101%. As for `O=C(NNC(=S)Nc1ccccc1)c1cccc(S(=O)(=O)N2CCOCC2)c1`, the GTP binding activity (% of control) was 96%.

With `CN1CCN(C(=O)CCc2ncc(C(F)(F)F)cc2Cl)CC1`, the GTP binding activity (% of control) is 96%. Regarding `Cc1ccc(CCCOC(=O)C[N+]2(C)CCCCC2)cc1`, the GTP binding activity (% of control) is 100%.

`CCOc1ccc(NC(=O)NNC(=O)c2ccc(Cl)cc2Cl)cc1`: the GTP binding activity (% of control) was 96%. For `CCOC(=O)c1sc2nc(C)nc(Nc3ccc(OC)c(OC)c3)c2c1C`, the GTP binding activity (% of control) was 89%.

As to `O=S(=O)(NCc1ccccc1)c1ccc(S(=O)(=O)N2CCCC2)cc1`, the GTP binding activity (% of control) is 102%. `C/C(=N\OC(=O)c1ccccc1)c1c(C)nc2cc(C)ccn12`: the GTP binding activity (% of control) is 85%.

Take `COCCn1c(C)cc(C(=O)CSc2nc3ccccc3c(=O)n2C(C)COC)c1C` (centres undefined): the GTP binding activity (% of control) was 97%. Next, `Cc1c(CN2CCCCC2)c(O)n(CCO)c(=O)c1C#N`: 94%; `O=C(CC1CCCCC1)NCc1ccc(F)cc1`: 100%. To `O=C(/C=C/c1ccc(Cl)c([N+](=O)[O-])c1)c1cccnc1` belongs 78% (active); to `CN(C)c1ccc(C(=S)N2CCN(C(=S)Nc3ccc(Cl)cc3)CC2)cc1`, 98%. As for `CCOC(=O)c1ccc(NNC(C)=O)c([N+](=O)[O-])c1`, the GTP binding activity (% of control) is 99%. To `O=C(c1cn2ccccc2n1)N1CCc2c([nH]c3ccccc23)C1c1ccccn1` (centres undefined) belongs 98%; to `O=C1c2oc3ccccc3c(=O)c2C(c2cccc(O)c2)N1c1ccccn1` (centres undefined), 106%. As to `COc1ccc(C)cc1-n1nnnc1SCc1nc2ccccc2c(=O)[nH]1`, the GTP binding activity (% of control) was 98%. To `CCOc1ccc(S(=O)(=O)Nc2nccs2)cc1` belongs 94%; to `CCc1ccc(C(=O)OCC(=O)NCC(F)(F)F)cc1`, 98%; to `COc1ccc2ccccc2c1CNc1nnnn1C`, 93%. Next, `CSCC(NS(=O)(=O)c1ccc(C)cc1)C(=O)O` (centres undefined): 104%; `O=C(/C=C/c1ccccc1Cl)Nc1ccc(S(=O)(=O)Nc2ncccn2)cc1`: 100%; `CC1(C)CN=C(N2CCN(c3ncnc4sc5c(c34)CCCC5)CC2)S1`: 99%. To `CCN(CC)CCCNC(=O)Cn1cnc2sc(C)c(S(=O)(=O)N3CCN(c4ncccn4)CC3)c2c1=O` belongs 93%; to `CCOC(=O)Cc1ncccc1C(=O)Nc1ccc(OC)cc1`, 100%; to `CC(C)CCN1CCN(C/C=C/c2ccco2)CC1CCO` (centres undefined), 94%. For the compound `CC(C)(C)c1ccc(C(=O)CSc2ncn[nH]2)cc1`, the GTP binding activity (% of control) is 105%. Next, `CCOC(=O)c1sc(NC(=O)c2cc(S(=O)(=O)N3CCOCC3)ccc2C)nc1C`: 102%; `CCOc1ccc(N2CC(C(=O)NCCN3C(=O)S/C(=C\c4cccnc4)C3=O)CC2=O)cc1` (centres undefined): 95%; `Cn1ncc(N2CCN(S(=O)(=O)c3ccc(Br)cc3)CC2)c(Cl)c1=O`: 99%. Take `CN(Cc1ccccn1)Cc1nc(-c2ccc(Cl)cc2)no1`: the GTP binding activity (% of control) was 101%.

Regarding `Cc1ccc(NC(=O)NC2CCCCC2)cc1S(=O)(=O)N1CCOCC1`, the GTP binding activity (% of control) is 99%. `COc1ccc(OC)c(NC(=O)CN(Cc2ccc(Cl)cc2)S(C)(=O)=O)c1`: the GTP binding activity (% of control) is 97%. To `CCn1c(CSc2nc(C)cc(C)n2)nnc1SCC(N)=O` belongs 95%; to `CCC/C(O)=C1\C(=O)CC(C)(C)CC1=Nc1ccccc1OC`, 125% [activator] (active); to `CCC(CC)c1nnc(NC(=O)c2nn(C)c(=O)c3ccccc23)s1`, 96%.
